Out of some 3,200 compounds screened, about 110 (3.4%) showed an effect of 50% or more. What follows is part of a selection rich in strong results, with near analogues and random picks from the rest.
Each compound was assayed on T1, V. cholerae SAD30. Details: relative growth, OD600, LB; 25 µM; inhibitor.
T1 construct: SAD30
Parameters: species or system S. aureus MSSA476 (TSB) or V. cholerae SAD30 (LB); 384-well bacterial growth screen at 25 uM, OD600 relative to DMSO control

For `CCOC(=O)c1c(NC(=O)CCl)sc(C)c1C` [4-O15, ethyl 2-(2-chloroacetamido)-4,5-dimethylthiophene-3-carboxylate], which “% of control remaining” value is on record?
Its value is 102.998%.

Which “% of control remaining” value does the source give for `C=CC(=O)N1CCCCC(S(C)(=O)=O)C1` (stereo not shown) [2-E17, 1-(3-methanesulfonylazepan-1-yl)prop-2-en-1-one] here?
Its value is 92.6662%.

With `CC(Cl)C(=O)N1CCN(c2cc(-c3ccccc3F)n[nH]2)CC1` (stereo not shown) [6-N20, 2-chloro-1-{4-[3-(2-fluorophenyl)-1H-pyrazol-5-yl]piperazin-1-yl}propan-1-one] as the compound, how does the “% of control remaining” value read?
Its value is 84.7853%.

`C=CC(=O)NCCc1csc(C)n1` [1-D13, N-[2-(2-methyl-1,3-thiazol-4-yl)ethyl]prop-2-enamide] was tested. Which “% of control remaining” value did it give?
The value was 86.9955%.

How did the “% of control remaining” value turn out when `O=C(Cc1cccc(F)c1)N1CCSSCC1` [10-L21, 1-(1,2,5-dithiazepan-5-yl)-2-(3-fluorophenyl)ethan-1-one] was run?
Its value is 98.8116%.

How did the “% of control remaining” value turn out when `COC(=O)c1cc(C(=O)CCl)c(C)o1` [10-G13, methyl 4-(2-chloroacetyl)-5-methylfuran-2-carboxylate] was run?
The value was 43.6392%.

With `O=C(CCl)N(Cc1ccc(Cl)cc1)C12CC3CC(CC(C3)C1)C2` [4-H07, N-(adamantan-1-yl)-2-chloro-N-[(4-chlorophenyl)methyl]acetamide] as the compound, how does the “% of control remaining” value read?
The value was 55.3806%.

`O=C1C=CC(=O)N1CCc1ccccc1F` [10-G03, 1-[2-(2-fluorophenyl)ethyl]-2,5-dihydro-1H-pyrrole-2,5-dione] was tested. Which “% of control remaining” value did it give?
Its value is 22.2872%.

For `Cc1ccc(N2C(=O)C=CC2=O)c(C)c1` [10-N07, 1-(2,4-dimethylphenyl)-2,5-dihydro-1H-pyrrole-2,5-dione], which “% of control remaining” value is on record?
Its value is 22.5989%.

Which “% of control remaining” value does the source give for `O=C(CCl)NCCCC1CCCCC1` [6-O05, 2-chloro-N-(3-cyclohexylpropyl)acetamide] here?
The value was 100.256%.

Which “% of control remaining” value does the source give for `Cn1nc(C(F)(F)F)cc1CN(C(=O)CCl)C1CCCC1` [5-C16, 2-chloro-N-cyclopentyl-N-{[1-methyl-3-(trifluoromethyl)-1H-pyrazol-5-yl]methyl}acetamide] here?
The value was 89.1037%.

`CN(C)S(=O)(=O)c1cccc(NC(=O)CCl)c1` [4-J08, 2-chloro-N-[3-(dimethylsulfamoyl)phenyl]acetamide] was tested. Which “% of control remaining” value did it give?
The value was 94.3714%.

How did the “% of control remaining” value turn out when `C#CCN1C(=O)C=CC1=O` [10-F09, 1-(prop-2-yn-1-yl)-2,5-dihydro-1H-pyrrole-2,5-dione] was run?
Its value is 15.1179%.

With `CCn1cc(N2C(=O)C=CC2=O)cn1` [10-I21, 1-(1-ethyl-1H-pyrazol-4-yl)-2,5-dihydro-1H-pyrrole-2,5-dione] as the compound, how does the “% of control remaining” value read?
Its value is 56.731%.

For `N#CC(=Cc1c(F)cccc1F)C(=O)Nc1ccccc1F` [9-J12, 2-cyano-3-(2,6-difluorophenyl)-N-(2-fluorophenyl)prop-2-enamide], which “% of control remaining” value is on record?
Its value is 94.2896%.

Which “% of control remaining” value does the source give for `CC(Cl)C(=O)Nc1ccc(S(=O)(=O)N2CCCCC2)cc1` (stereo not shown) [4-A12, 2-chloro-N-[4-(piperidine-1-sulfonyl)phenyl]propanamide] here?
The value was 95.234%.

`CCN(c1ccc(C(=O)CCl)cc1)S(C)(=O)=O` [10-F04, N-[4-(2-chloroacetyl)phenyl]-N-ethylmethanesulfonamide] was tested. Which “% of control remaining” value did it give?
Its value is 100.994%.

With `O=C(CCl)Nc1ccc(SC(F)F)cc1` [4-B10, 2-chloro-N-{4-[(difluoromethyl)sulfanyl]phenyl}acetamide] as the compound, how does the “% of control remaining” value read?
The value was 104.205%.

How did the “% of control remaining” value turn out when `C=CC(=O)Nc1cnn(C2CCCC2)c1` [3-O21, N-(1-cyclopentyl-1H-pyrazol-4-yl)prop-2-enamide] was run?
The value was 106.734%.

With `COc1ccc(NC(=O)C(C#N)=Cc2cnc3c(C)cccn23)cc1` [9-L03, 2-cyano-N-(4-methoxyphenyl)-3-{8-methylimidazo[1,2-a]pyridin-3-yl}prop-2-enamide] as the compound, how does the “% of control remaining” value read?
The value was 95.7852%.

With `O=C(CCl)Nc1ccc(F)c(F)c1F` [4-M05, 2-chloro-N-(2,3,4-trifluorophenyl)acetamide] as the compound, how does the “% of control remaining” value read?
The value was 104.033%.

With `C=CC(=O)N(Cc1ccc(Cl)cc1Cl)CC1CCC(O)C1` (stereo not drawn) [1-B04, N-[(2,4-dichlorophenyl)methyl]-N-[(3-hydroxycyclopentyl)methyl]prop-2-enamide] as the compound, how does the “% of control remaining” value read?
Its value is 107.949%.

`CCn1nc(C)c(CN(C)C(=O)CCl)c1C` [5-A10, 2-chloro-N-[(1-ethyl-3,5-dimethyl-1H-pyrazol-4-yl)methyl]-N-methylacetamide] was tested. Which “% of control remaining” value did it give?
The value was 104.907%.

`C=CC(=O)NCC(=O)c1scc(C)c1Cl` [1-D16, N-[2-(3-chloro-4-methylthiophen-2-yl)-2-oxoethyl]prop-2-enamide] was tested. Which “% of control remaining” value did it give?
Its value is 44.1609%.

For `COc1cc(Cl)c(C)cc1NC(=O)C(C#N)=CC=Cc1ccccc1` [8-A21, N-(4-chloro-2-methoxy-5-methylphenyl)-2-cyano-5-phenylpenta-2,4-dienamide], which “% of control remaining” value is on record?
Its value is 93.0659%.

With `CCc1ccc(OC(C)C(=O)N2CCN(C(=O)C(C)Cl)CC2)cc1` (stereo not shown) [6-H16, 1-[4-(2-chloropropanoyl)piperazin-1-yl]-2-(4-ethylphenoxy)propan-1-one] as the compound, how does the “% of control remaining” value read?
Its value is 86.302%.

`Cc1cccc(Cl)c1CCCNC(=O)CCl` [7-F04, 2-chloro-N-[3-(2-chloro-6-methylphenyl)propyl]acetamide] was tested. Which “% of control remaining” value did it give?
Its value is 91.9874%.

How did the “% of control remaining” value turn out when `O=C(CCl)c1ccc(C(F)(F)F)cc1` [10-B10, 2-chloro-1-[4-(trifluoromethyl)phenyl]ethan-1-one] was run?
The value was 79.174%.

Which “% of control remaining” value does the source give for `N#CC(=Cc1ccccc1Cl)C(=O)Nc1ccc2c(c1)OCCO2` [8-F03, 3-(2-chlorophenyl)-2-cyano-N-(2,3-dihydro-1,4-benzodioxin-6-yl)prop-2-enamide] here?
Its value is 94.4256%.

With `COc1ccc(OC)c(N2C(=O)C=CC2=O)c1` [10-N15, 1-(2,5-dimethoxyphenyl)-2,5-dihydro-1H-pyrrole-2,5-dione] as the compound, how does the “% of control remaining” value read?
Its value is 24.7808%.

For `O=C(CCl)NC(c1ccccc1)C1CCCCC1` (stereo not shown) [6-E12, 2-chloro-N-[cyclohexyl(phenyl)methyl]acetamide], which “% of control remaining” value is on record?
The value was 79.0217%.

How did the “% of control remaining” value turn out when `CC(C)(C)c1ccc(CC(=O)CCl)cc1` [10-G19, 1-(4-tert-butylphenyl)-3-chloropropan-2-one] was run?
The value was 116.579%.

Which “% of control remaining” value does the source give for `O=C1C=CC(=O)N1c1cccc(O)c1` [10-O07, 1-(3-hydroxyphenyl)-2,5-dihydro-1H-pyrrole-2,5-dione] here?
Its value is 26.4952%.

With `COc1ccc(N2C(=O)C=CC2=O)c([N+](=O)[O-])c1` [10-L11, 1-(4-methoxy-2-nitrophenyl)-2,5-dihydro-1H-pyrrole-2,5-dione] as the compound, how does the “% of control remaining” value read?
Its value is 30.3916%.

Reference: publication PMC11995724, “Antibiotic target discovery by integrated phenotypic and activity-based profiling of electrophilic fragments” (Cell chemical biology, 2025)
